In PubChem BioAssay (EPA / NIEHS):
Records with an inconclusive call do not appear. Calls of active or inactive are those of the source. Rule for the calls: active = hit-call score of the fitted dose curve at least 0.9, where 1 is the maximum; inconclusive = response in the unintended direction; inactive = score below 0.9.

These compounds were tested against Cellular tumor antigen p53 (Homo sapiens) (UniProt P04637) (assay: TOX21_p53_BLA_p2_ratio: Tox21 HCT-116 p53 Agonism Beta-lactamase Assay, Ratio, Phase 2 (AID 2283592)).
Outline: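 Read-out is the blue/green (460/530 nm, 405 nm excitation) ratio after 2 h CCF4-AM loading, fitted as gain versus DMSO. Compounds, pinned at 217-fold dilution from DMSO stocks, stayed 16 h on HCT-116 beta-lactamase reporter cells seeded 5 h earlier.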

Chain of Cellular tumor antigen p53 (Homo sapiens) (P04637 whole entry, looked up): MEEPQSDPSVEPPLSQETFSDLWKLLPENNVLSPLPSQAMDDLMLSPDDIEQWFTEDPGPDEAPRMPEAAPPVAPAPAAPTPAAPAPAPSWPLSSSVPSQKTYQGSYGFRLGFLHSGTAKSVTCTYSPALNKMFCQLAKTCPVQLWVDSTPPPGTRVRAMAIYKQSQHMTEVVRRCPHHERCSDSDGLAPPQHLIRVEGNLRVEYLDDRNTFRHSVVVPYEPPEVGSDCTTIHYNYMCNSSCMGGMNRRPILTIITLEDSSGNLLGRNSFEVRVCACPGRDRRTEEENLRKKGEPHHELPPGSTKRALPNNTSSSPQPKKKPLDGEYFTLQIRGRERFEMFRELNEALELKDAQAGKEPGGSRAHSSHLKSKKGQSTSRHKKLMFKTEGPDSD

| SMILES | outcome |
| --- | --- |
| CCCCCCCCCC(C)=O | inactive |
| Cc1c(C(=O)c2c[nH]n(C)c2=O)ccc(S(C)(=O)=O)c1C1=NOCC1 | inactive |
| CCCc1ccc(O)c(OC)c1 | inactive |
| CC(=O)OC(C)c1ccccc1 (stereo not given) | inactive |
| CC(C)(O)Cc1ccccc1 | inactive |
| O=C(Oc1ccccc1)c1ccccc1C(=O)Oc1ccccc1 | inactive |
| C=C(C)C(=O)OCCCCCCCCCCCC | inactive |
| Nc1ccnc(=O)[nH]1 | inactive |
| CC(CCC(=O)O)(c1ccc(O)cc1)c1ccc(O)cc1 | inactive |
| CC(C)(C)C1CCC(=O)CC1 | inactive |
| CCCCCOC(=O)CCCCC | inactive |
| C=Cc1ccc(OC(C)=O)cc1 | inactive |
| CCCCC1CCC(=O)O1 (stereo not given) | inactive |
| O=C(C=Cc1ccccc1)OCCc1ccccc1 | inactive |
| O=C(Cl)c1ccc(C(=O)Cl)cc1 | inactive |
| CCOC(=O)C1=NOC(c2ccccc2)(c2ccccc2)C1 | inactive |
| O=C(Cl)c1c(Cl)c(Cl)c(C(=O)Cl)c(Cl)c1Cl | inactive |
| CC1=C(O)C(=O)C(C)O1 (stereo not given) | inactive |
| CCCC/C=C/C=C\C=O | inactive |
| O=C(OCCc1ccccc1)c1ccccc1 | inactive |

| SMILES | outcome |
| --- | --- |
| CC(=O)OCC=C(C)C | inactive |
| O=C(O[C@@H]1Cc2c(O)cc(O)cc2O[C@@H]1c1cc(O)c(O)c(O)c1)c1cc(O)c(O)c(O)c1 | inactive |
| CCCCOCCOC(=O)COc1ccc(Cl)cc1Cl | inactive |
| CC1(C)CCC[C@]2(C)[C@H]3CC(=O)O[C@]3(C)CC[C@@H]12 | inactive |
| CCC1COC(=O)O1 (stereo not given) | inactive |
| CN(C)Cc1cc(CN(C)C)c(O)c(CN(C)C)c1 | inactive |
| CCCCCCCCCCCCCC(=O)OC(C)C | inactive |
| CO[Si](CCCS)(OC)OC | inactive |
| CC(C)c1ccc(O)c(C(C)C)c1 | inactive |
| C=C(C)C1CC=C(C)C(OC(C)=O)C1 (stereo not given) | inactive |
| C=CCCCCCCCCO | inactive |
| N#Cc1ccc(C2CCCc3cncn32)cc1 (stereo not given) | inactive |
| CCCCCCOc1ccc(N)cc1 | inactive |
| Clc1cc(Cl)c(Cl)c(Cl)c1Cl | inactive |
| COCC(=O)O | inactive |
| C=CCNCC=C | inactive |
| CC(C)C(=O)OCCOc1ccccc1 | inactive |
| CC(=O)OC1CCCCC1C(C)(C)C (stereo not given) | inactive |
| CCCCOCC(C)O (stereo not given) | inactive |
| CC1(C)[C@@H]2CC[C@@]1(C)C(=O)C2 | inactive |
